# Measured values published in PubChem BioAssay AID624331 (National Center for Advancing Translational Sciences (NCATS), 2012).
# Results filed as inconclusive are left out. Where a call stands in place of a potency, no number is given. The source made the active and inactive calls. Calls follow the shape of the dose curve; as a rule, active = well fitted activation curve with a large enough effect; inconclusive = small, poorly fitted or top-dose-only effect; inactive = no such curve, though single readings can be large or run the other way.
# Test: qHTS assay for re-activators of p53 using a Luc reporter: Hit Validation with no p53 Expressed
# Procedure, shortened: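 Counter-screen of primary hits in a cell line not transfected with p53, in Opti-MEM with 10% FBS; compounds at several concentrations (10 mM stock, 1:5; top 46.1 µM in well), 24 h at 37 deg C, 5% CO2. Luminescence read after 10 min with Amplite reagent.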
# Potency is read from the fitted curve at half-maximal effect.
row,Structure (SMILES),Potency
1,O=C(Nc1ccc2c(c1)OCO2)c1cc(Cl)ccn1,inactive
2,O=C(COc1ccc(F)cc1Cl)NC1CCCCCC1,inactive
3,COCC(=O)Nc1nnc(COc2ccccc2)s1,inactive
4,CCCCCCC1CC(/C(C)=N\NC(N)=O)OC1=O (centres undefined),inactive
5,Cc1ccc(OCC(=O)c2cc(C)n(C)c2C)c([N+](=O)[O-])n1,inactive
6,CCOC(=O)CC(=O)Nc1ccc(C(=O)OCC)cc1,inactive
7,O=C(Nc1ccccc1N1CCCCC1)c1ccc([N+](=O)[O-])o1,inactive
8,Cc1cc(Br)c(S(=O)(=O)NCCN2CCOCC2)cc1C,inactive
9,Cc1ccc(-c2cc(-c3ccccc3Cl)[nH]n2)c(O)c1,inactive
10,S=c1[nH]nc(-c2ccco2)n1Cc1ccccc1,inactive
11,COCCCN=C(c1ccco1)n1c(=S)nc(-c2ccco2)n(CCCOC)c1=S,inactive
12,CCc1ccc(OCC(=O)NC(NC(=S)Nc2ccccc2C)C(Cl)(Cl)Cl)cc1 (centres undefined),inactive
13,NNc1nc(-c2ccccc2)nc2sc3c(c12)CCCC3,inactive
14,Cc1ccc(-c2nnc(N(C)C(=O)C3CCCO3)s2)cn1 (centres undefined),inactive
15,O=C(Nc1ccc(OC(F)(F)F)cc1)c1cnc2n(c1=O)CCS2,inactive
16,O=c1[nH]c(N/N=C/c2ccc(O)cc2)nc2ccccc12,inactive
17,Clc1ccc(-c2nnc(SCc3ccon3)o2)c(Cl)c1,1.84 µM (active)
18,Cc1ccc(S(=O)(=O)NCC(=O)NCC(=O)N2CCC(C)CC2)cc1,inactive
19,COc1ccc2[nH]c(=O)c3c(c2c1)OC(C)(C)C=C3,inactive
20,COC(=O)Cc1n[nH]c(=S)[nH]c1=O,inactive
21,Cc1ccccc1Cn1nnc(-c2cccc(C(=O)O)c2)n1,inactive
22,CC1Cc2ccccc2N1C(=O)COC(=O)C1(c2ccccc2F)CCCC1 (centres undefined),inactive
23,O=C(N/N=C/C1C(c2ccccc2)C1(Cl)Cl)c1cccc(Cl)c1 (centres undefined),inactive
24,Cc1cc(C(=O)N2CCN(c3ccccc3Cl)CC2)c(C)o1,inactive
25,O=C(NCc1ccco1)c1noc2c1CCCC2,inactive
26,COc1ccc(-c2csc(NCc3ccco3)n2)cc1C,inactive
27,CCc1ccc(N=c2c([N+](=O)[O-])nn(-c3ccccc3)n2O)cc1,inactive

row,Structure (SMILES),Potency
1,O=C(Nc1ccccc1Br)c1ccc(OC(=S)N2CCOCC2)cc1,inactive
2,Nc1nc2ccc(N3CCOCC3)cc2s1,inactive
3,O=C(c1cccc(S(=O)(=O)NCc2ccc3c(c2)OCO3)c1)N1CCCC1,inactive
4,Cc1csc2nc(COC(=O)c3cccc(N(C)C)c3)cc(=O)n12,inactive
5,Cc1ccc(N2C(=O)c3ccccc3C2C(=O)c2cc(C)ccc2O)cc1 (centres undefined),inactive
6,CCCCOC(=O)c1ccc(NC(=O)CSc2nncn2C)cc1,inactive
7,Cc1ccc(C)n1-c1sc2c(c1C(=O)O)CCCC2,inactive
8,COCCSc1nnc(NC(=O)CCS(=O)(=O)c2ccccc2)s1,inactive
9,Cc1ccc(S(=O)(=O)CNC(=O)c2ccccc2)cc1,inactive
10,Cc1cccc(-n2c(C)cc(C(=O)NC3CCCCC3)c2C)c1,inactive
11,O=S(=O)(N/N=C/c1ccccc1OCc1ccc(Cl)cc1)c1ccccc1,inactive
12,COc1ccccc1Oc1c(C)oc2c(CN(C)C)c(O)ccc2c1=O,inactive
13,CCCCOC(=O)Nc1ccc(N2CCCCC2)cc1,inactive
14,O=C(COc1ccccc1Cl)Nc1ccc(Cl)cn1,inactive
15,Cn1c(CCN2CCCCC2)nc2cc(NC(=O)Nc3ccccc3)ccc21,inactive
16,Cc1ccc(C(=O)Nc2ccn(C)n2)cc1,inactive
17,N#C/C(=C/c1ccccc1[N+](=O)[O-])c1nc(C2CC2)cs1,inactive
18,Cc1ccc(C)c(C(=O)COC(=O)c2n[nH]c3ccccc23)c1,inactive
19,C/C(=C\COc1ccc2ccc(=O)oc2c1)CC[C@@H](O)C(C)(C)O,inactive
20,CC(C)N1C(=O)CN(C2CCCCCC2)C(=O)C1c1ccccc1F (centres undefined),inactive
21,O=c1oc(-c2ccc(O)c(O)c2)cc2cc(O)cc(O)c12,inactive
22,CC(=O)N1CCN(C(=O)COC(=O)COc2c(C)cc(C)cc2C)CC1,inactive
23,c1ccc2cc3c(NCCN4CCOCC4)ccnc3cc2c1,inactive
24,Brc1ccccc1-c1nc(-c2ccccc2)no1,inactive
25,CCCSc1ccc2nc(-c3ccccc3)cn2c1,inactive
26,COc1ccc(CNc2nc(-c3ccccc3)nn2C(=O)c2ccc([N+](=O)[O-])cc2)cc1,inactive
27,Cc1nc(NC(=O)C2CC3CCCC(C2)C3=O)sc1C (centres undefined),inactive

row,Structure (SMILES),Potency
1,CC(C)(C)NC(=O)CSC(=Nc1ccccc1F)NC#N,inactive
2,Cc1nn2cc(-c3ccc(-c4ccccc4)cc3)nc2s1,0.731 µM (active)
3,Cc1cccc(-n2c(O)c(C=Nc3ccccc3N)c(=O)[nH]c2=O)c1,inactive
4,Cn1ncc(Cl)c(Oc2ccc(C(C)(C)C)cc2)c1=O,inactive
5,COc1cc(C2=NOC(C(=O)NCc3ccc(F)cc3)C2)cc(OC)c1OC (centres undefined),inactive
6,COc1ccc(CCC(C)NCC(C)c2ccccc2)cc1 (centres undefined),inactive
7,Cc1c(C(=O)N(C)c2ccccc2Cl)cnn1-c1ccccc1,inactive
8,CCOC(=O)c1c(NC(=O)CN2CCCc3ccccc32)sc(C)c1C,inactive
9,O=C(Nc1ccc2ccccc2c1)c1ccc(Cl)cc1Cl,inactive
10,O=C(NNC(=S)NC1CCCCC1)c1cccs1,inactive
11,C#CC(C)(CC)NC(=O)Cn1nnc(-c2ccc(S(C)(=O)=O)cc2)n1 (centres undefined),inactive
12,O=C(c1cccc(Br)c1)c1coc2ccc(O)cc12,inactive
13,O=C(COC(=O)C12CC3CC(CC(O)(C3)C1)C2)Nc1ccc(Br)cc1F,inactive
14,O=C(CC1CCCCC1)NCc1ccc(Cl)cc1,inactive
15,N#Cc1nc(COc2ccccc2)oc1N1CCOCC1,inactive
16,S=C(Nc1cccc(Br)c1)c1ccccc1,inactive
17,COc1ccccc1OCCn1nnc2ccccc21,inactive
18,CC1=CN2C(=N)/C(=C/c3ccc(C)o3)C(=O)N=C2S1,inactive
19,O=C(c1ccc(N2CCN(S(=O)(=O)c3ccccc3)CC2)c([N+](=O)[O-])c1)N1CCOCC1,inactive
20,Cc1cccc(NC2SC(=O)N(c3ccccc3)C2=O)c1 (centres undefined),inactive
21,O=C(CCc1nc(-c2ccccc2F)no1)NC1CCCCCC1,inactive
22,c1ccc2nc(-c3ccc(N4CCOCC4)cc3)ccc2c1,inactive
23,CS(=O)(=O)n1nc(-c2ccccc2)nc1NCc1ccco1,inactive
24,COc1cc(N=c2c([N+](=O)[O-])nn(-c3ccc4c(c3)OCCO4)n2O)cc(OC)c1,inactive
25,N#C/C(=C\c1ccc(OCc2ccc(Br)cc2)cc1)C(=O)Nc1cccc(C(=O)O)c1,inactive
